High-throughput results: PubChem, several laboratories
Compounds with a hit are over-represented: about 1.9% of the library has one in this group of screens.
TNF death inh: TNF-alpha cell death inhibition in Jurkat FADD-/- cells; Jurkat FADD-/- TNF necroptosis rescue, ATP luminescence, 24 h; 0 = TNF only, 100 = no-TNF cells; activation (protection from cell death), % at 10 µM; 220,000 tested, 0.068% active;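 active means activation, meaning protection from cell death, of at least 50% relative to plate controls; inactive means activation below 50%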;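 further: necroptosis triggered by 40 ng/mL TNF-alpha added together with compound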
HSF1 activator: increases HSF-1 driven luciferase reporter signal; NIH3T3-HGL HSF-1 luciferase reporter, MG132, 8 h; 100% = twice DMSO control signal; AID 504408; activation, % at 9 µM; 300,000 tested, 1.7% active;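 active means mean replicate activation of at least 50% with a set share of replicates each reaching 50%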;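 further: 0% = median of the neutral control wells and 100% = twice that signal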
Hsp70 act: Hsp70 transcriptional activation, primary screen | 200,000 tested, 0.04% active | AID 1203 | HeLa Hsp70 promoter luciferase reporter, luminescence; scaled: vehicle 0, proteasome-inhibitor control 100% | activation, % at 10 µM;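 active means activation above the mean across all tested compounds plus 3 SD, cutoff set per campaign, cut at about 5.5% in these data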;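 further: 100% = MG132 at 30 µM as the positive control and 0% = DMSO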
zVAD death inh: blocks zVAD induced death of L929 cells; L929 zVAD necroptosis rescue, ATP luminescence, 24 h; with zVAD 60 µM; viability rescue, % at 10 µM; 220,000 tested, 0.38% active; AID 1377;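 active means activation, scaled between plate controls, above about 75%, limit read from the data; inactive means activation under that limit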;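 further: 0% = zVAD with DMSO and 100% = DMSO alone without zVAD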
The depositor's hits bear a star.

What do the screens show for `COC(=O)c1c(C)[nH]c(C(=O)CSc2ccc(Cl)cc2)c1C`?
TNF death inh: 0; HSF1 activator: 91*; Hsp70 act: 0; zVAD death inh: 0

How did Fc1ccc(N=Cc2ccc[nH]2)cc1 do in these assays?
HSF1 activator: -9

Results for COc1ccc(/C=C2\CCC/C(=C\C=N\N(C)C)C2=O)cc1 ?
TNF death inh: -8; HSF1 activator: inconclusive; Hsp70 act: 0; zVAD death inh: 4

Results for COc1ccc(C2c3ccc(O)cc3Oc3ncn(Cc4ccccc4)c(=N)c32)cc1OC (centres undefined) ?
TNF death inh: -5; HSF1 activator: 8; zVAD death inh: -1

Results for COc1cccc(N2[C@@H](CC(C)=O)c3ccc(/C=C/C(C)=O)cc3S2(=O)=O)c1 ?
HSF1 activator: -8

Results for CCCCCCCOc1ccc(OC(=O)c2cccnc2)cc1 ?
TNF death inh: -12; HSF1 activator: 15; Hsp70 act: -1; zVAD death inh: 0

How did O=C(CN1C(=O)c2ccccc2S1(=O)=O)N1CCCCC1 do in these assays?
HSF1 activator: 54*

How did Cc1ccc(SCC(=O)OCn2nnc3ccccc3c2=O)cc1C do in these assays?
TNF death inh: 0; HSF1 activator: 8; Hsp70 act: 0; zVAD death inh: 0

What do the screens show for `O=C(Nc1ccc(NC(=O)c2cccs2)cc1)c1ccccc1`?
HSF1 activator: 29

Results for CC1CCCCC1NS(=O)(=O)c1ccc2c(c1)CC(=O)N2C (centres undefined) ?
HSF1 activator: -1

How did COC(C(=O)Nc1ccc(S(=O)(=O)Nc2cccc3ccccc23)cc1)c1ccccc1 (centres undefined) do in these assays?
TNF death inh: 6; HSF1 activator: 55*; Hsp70 act: 0; zVAD death inh: 1

How did Cc1cc(C)c(S(=O)(=O)N2CCCC(C(=O)NCCC3=CCCCC3)C2)c(C)c1 (centres undefined) do in these assays?
TNF death inh: 0; HSF1 activator: 60*; Hsp70 act: -1; zVAD death inh: 0

What do the screens show for `Cc1ccc(-c2nc(-c3cccnc3)no2)c(C)c1`?
TNF death inh: -2; HSF1 activator: 57*; Hsp70 act: 0; zVAD death inh: -2

How did Clc1ccc(-c2nnc(-c3ccc(Br)o3)o2)c(Cl)c1 do in these assays?
TNF death inh: 0; HSF1 activator: 60*; Hsp70 act: 1; zVAD death inh: 0

Results for C=CCn1c(SCc2csc(-c3ccc(Cl)cc3)n2)nnc1-c1ccccc1OC ?
TNF death inh: -1; HSF1 activator: 58*; Hsp70 act: 0; zVAD death inh: 0

What do the screens show for `COc1cccc2sc(Nc3nc(-c4ccccn4)cs3)nc12`?
TNF death inh: -4; HSF1 activator: 128*; Hsp70 act: 5; zVAD death inh: 45

What do the screens show for `CSc1ccc(/C=N\Nc2nncn2N)cc1`?
HSF1 activator: 95*

How did COC(=O)c1cc2n(n1)CCN(Cc1ccccc1Cl)C2=O do in these assays?
TNF death inh: -2; HSF1 activator: 4; Hsp70 act: 0; zVAD death inh: 0

How did CCOCC(=O)Nc1cc(C)on1 do in these assays?
TNF death inh: 1; HSF1 activator: 7; Hsp70 act: 0; zVAD death inh: 1

How did COc1cccc(N=CC2=C(O)CC(C)(C)CC2=O)c1 do in these assays?
TNF death inh: -4; HSF1 activator: 87*; Hsp70 act: 0

How did Cc1nnc(N/N=C\c2ccc(-c3ccccc3[N+](=O)[O-])o2)n1N do in these assays?
TNF death inh: -1; HSF1 activator: 80*; Hsp70 act: 0; zVAD death inh: 0

Results for COc1ccccc1CNC(=O)c1csc(Cc2ccc(Cl)cc2)n1 ?
TNF death inh: -7; HSF1 activator: 100*; Hsp70 act: 0; zVAD death inh: 0

Results for Cn1nc([N+](=O)[O-])c(C(C#N)c2nc3ccccc3n2C)c(Cl)c1=O (centres undefined) ?
TNF death inh: -1; HSF1 activator: 61*; Hsp70 act: 0; zVAD death inh: 2

What do the screens show for `O=C(N/N=C1\CCCc2c1[nH]c1ccc(Cl)cc21)c1ccncc1`?
HSF1 activator: -2

How did CCOc1ccccc1C(C(=O)NC1CCCC1)N(C(=O)c1csnn1)C1CC1 (centres undefined) do in these assays?
HSF1 activator: 5

What do the screens show for `COc1ccc(OCC(=O)Nc2ccccc2O)cc1`?
TNF death inh: -2; HSF1 activator: 75*; Hsp70 act: 0; zVAD death inh: 66

What do the screens show for `O=C(CC1(CC2=NS(=O)(=O)c3ccccc3N2)CCCC1)NCCc1ccccc1`?
HSF1 activator: 10

How did O=C(Nc1nnc(-c2ccccc2Cl)s1)C1CCN(S(=O)(=O)c2ccc(Cl)cc2)CC1 do in these assays?
TNF death inh: 4; HSF1 activator: 56*; Hsp70 act: 0; zVAD death inh: 0

What do the screens show for `Cc1ccc(N2CC(C(=O)OCc3nnc(-c4ccccc4)o3)CC2=O)cc1` (centres undefined)?
HSF1 activator: 2

How did COc1cccc(-c2cc(C(=O)NCc3ccco3)no2)c1 do in these assays?
TNF death inh: 0; HSF1 activator: 61*; Hsp70 act: 2; zVAD death inh: 0

Results for O=S(=O)(CCC1CCCCN1)c1ccccc1 (centres undefined) ?
HSF1 activator: -11

Results for O=c1oc(-c2cccs2)nc2sc3c(c12)CCCC3 ?
TNF death inh: 0; HSF1 activator: 63*; Hsp70 act: 0; zVAD death inh: -1

Results for Cc1cc(C(=O)Nc2ccc3[nH]ccc3c2)no1 ?
TNF death inh: 3; HSF1 activator: 5; zVAD death inh: 2

How did O=c1cc(-c2ccccc2)[nH]c2ccccc12 do in these assays?
TNF death inh: -9; HSF1 activator: 5; Hsp70 act: 0; zVAD death inh: 0

How did COc1ccccc1NC(=O)CSc1nnc(C)s1 do in these assays?
HSF1 activator: 24

How did COc1cc(/C=N/NC(=S)NC2CC3CCC2C3)ccc1O (centres undefined) do in these assays?
TNF death inh: 1; HSF1 activator: 57*; zVAD death inh: 1

Results for COc1ccc(C)cc1NC(=O)CCNC(=O)Cn1ccc2ccccc2c1=O ?
HSF1 activator: 11

What do the screens show for `Cc1cccc(/C=C2/S/C(=N/N=C3\CC4CCC3(C)C4(C)C)NC2=O)c1` (centres undefined)?
TNF death inh: -2; Hsp70 act: 0; zVAD death inh: 1

What do the screens show for `O=C(OC1CCCCC1)c1cc2ccccc2oc1=O`?
HSF1 activator: 52*

What do the screens show for `Cn1c(SCC(=O)O)nnc1-c1ccc2ncccc2c1`?
TNF death inh: 4; HSF1 activator: -9; zVAD death inh: 1

What do the screens show for `Cc1cc(C)n2nc(NCc3cccc(Br)c3)nc2n1`?
TNF death inh: 1; HSF1 activator: 17; Hsp70 act: -1; zVAD death inh: 0
